Assay [1] can be described thus: qHTS Assay for Agonists of the Thyroid Stimulating Hormone Receptor. Particulars: HEK293-CNG-TSHR cells, membrane potential dye, cAMP; measured here: parental cells max response. The text has this:
(§1) NIH Chemical Genomics Center [NCGC]
(§2) NIH Molecular Libraries Screening Centers Network [MLSCN]
(§3) PI Name: Dr. Marvin Gershengorn, NIH
(§4) Thyroid Stimulating Hormone Receptor
(§5) TSH is an alpha/beta heterodimeric glycoprotein hormone secreted from the anterior pituitary gland which belongs to the glycoprotein hormone family. The actions of TSH are mediated by a seven-transmembrane receptor, which upon TSH binding couples preferentially to the G-alpha (s) protein (Gs), resulting in activation of adenylate cyclase and increase in cyclic adenosine 3', 5' monophosphate (cAMP). The TSH receptor (THSR) is mainly expressed in thyroid follicular cells and regulates their growth and function. Recombinant TSH is used to activate TSHR in patients with thyroid cancer receiving thyroid hormone suppression therapy and to screen for residual tumor after surgery, but it is expensive and must be administered intramuscularly. An orally active small molecule TSHR agonist would serve as an invaluable research tool for studying TSHR pharmacology and physiology, and would have multiple advantages in therapeutic settings. However, no selective small molecule agonist of the TSH receptor exists, and no small molecule screen for TSHR agonists has ever been reported.
(§6) This cell based assay utilized a cyclic nucleotide gated ion channel (CNG) as a biosensor for cAMP induction by potential TSHR agonists.
(§7) HEK 293 cells stably expressing the TSHR as well as a modified CNG were purchased from BD biosciences. Stimulation of cAMP production causes the CNG to open and subsequent membrane depolarization to occur. A fluorescent membrane potential dye (BD biosciences) was utilized to detect cAMP stimulation in TSHR cells.
(§8) The cells were maintained in DMEM medium (Invitrogen) containing 10 % FBS (Hyclone), 100 units/ml Penicillin, 100 ug/ml Streptomycin (Invitrogen), and 250 ug/ml Geneticin (Invitrogen) and 1 ug/ml Puromycin (Invitrogen) at 37C in 5% CO2. HEK 293 cells expressing CNG but without TSHR (parental cells) were used in concert to control for compounds signaling through endogenous receptors and targets of HEK 293 cells.
(§9) NCGC Assay Protocol Summary:
(§10) High Throughput Screening. Freshly passaged cells (TSHR or parental) were dispensed into 1536-well assay plates at 4 ul/well in DMEM containing phenol red (Invitrogen), 10% FCS (Hyclone), and 100 units/ml Penicillin, 100 ug/ml Streptomycin (Invitrogen) and incubated at 37 C with 5% CO2 for 20 to 36 hrs before the robotic screening. The screen was initiated by addition of 4 ul/well membrane potential dye containing 100 uM RO 20-1724 (Sigma Aldrich), followed by 60 min incubation at room temperature to allow for dye equilibration across the cell membrane. 23 nl/well compound or control was then added to the assay plates, which were incubated for additional 30 min before reading a Envision fluorescence plate reader (Perkin Elmer) in bottom-read mode for fluorescence intensity (emission at 590 nm).
(§11) Keywords: Thyroid-stimulating hormone TSH, TSHR, TSHR agonist, quantitative high throughput screening, qHTS, HTS, probe identification, CNG, cAMP, cyclic nucleotide gated ion channel PubChem

Assay [2] deals with Thyrotropin receptor (Homo sapiens) (UniProt P16473). The assay is described as above. Particulars: HEK293-CNG-TSHR cells (CNG channel as cAMP sensor), membrane potential dye, cAMP; series mostly up to 57.1 µM.
Sequence of Thyrotropin receptor (Homo sapiens) (P16473 whole entry, looked up): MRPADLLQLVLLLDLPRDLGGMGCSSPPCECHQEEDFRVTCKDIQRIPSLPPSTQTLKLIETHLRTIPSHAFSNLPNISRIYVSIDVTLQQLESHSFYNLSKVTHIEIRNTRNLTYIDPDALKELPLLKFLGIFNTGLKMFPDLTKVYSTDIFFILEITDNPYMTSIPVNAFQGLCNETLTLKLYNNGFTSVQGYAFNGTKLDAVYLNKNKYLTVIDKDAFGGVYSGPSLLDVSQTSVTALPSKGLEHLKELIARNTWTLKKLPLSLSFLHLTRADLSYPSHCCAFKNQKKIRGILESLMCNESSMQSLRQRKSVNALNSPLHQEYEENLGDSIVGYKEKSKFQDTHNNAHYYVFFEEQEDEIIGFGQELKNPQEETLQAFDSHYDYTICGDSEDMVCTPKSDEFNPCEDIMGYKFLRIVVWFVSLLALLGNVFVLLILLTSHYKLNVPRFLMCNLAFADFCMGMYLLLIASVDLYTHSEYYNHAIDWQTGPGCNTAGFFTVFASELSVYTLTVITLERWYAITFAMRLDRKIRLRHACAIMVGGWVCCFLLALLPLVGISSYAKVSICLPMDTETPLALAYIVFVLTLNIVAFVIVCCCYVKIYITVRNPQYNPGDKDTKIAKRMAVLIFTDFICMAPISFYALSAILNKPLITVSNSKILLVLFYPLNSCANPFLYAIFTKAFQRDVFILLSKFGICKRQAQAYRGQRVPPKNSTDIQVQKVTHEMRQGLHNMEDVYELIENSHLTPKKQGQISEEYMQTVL
From the text: as §1, §2, §3, §4, §5, §6, §7, §8, §9, §10, §11

Values joined by “and” are separate entries in the source; they are usually repeats but may differ in a detail not shown here. Equal entries are not always repeated. The campaign covered roughly 73,000 compounds. About 350 (0.48%) were called active. Roughly 17% stayed inconclusive and do not appear here. Calls follow the shape of the dose curve; as a rule, active = well fitted activation curve with a large enough effect in the main read-out, with a control signal flat (not every such curve was filed as active); inconclusive = small, poorly fitted or top-dose-only effect, or a change in a side signal; inactive = no such curve, though single readings can be large or run the other way; reference of the percent scale not stated here. This excerpt belongs to a sample that is enriched for actives. A structure can be active in one record and inactive in another.
Potency is read from the fitted curve at half-maximal effect.

As to `Clc1cccc(Cl)c1Cl`, the activation in assay [1] turned out to be 22.7%. In assay [2], the Potency entry was “inactive”.

Consider `CN1[C@H]2CC(OC(=O)[C@@H](CO)c3ccccc3)C[C@H]1[C@H]1O[C@H]12` (some centres undefined), for which, in assay [1], the activation turned out to be 8.99%. In addition, the Potency result in assay [2] was “inactive”.

In the case of `C=CCN1C(=O)C2(C(C(=O)OCC)=C(N)Oc3c2c(=O)oc2ccccc32)c2ccccc21` (centres undefined), the activation in assay [1] was -2.59%. The Potency in assay [2] was 1000 nM (active).

Take `C/C(=C\C=C/[C@@H](C)C(=O)O)[C@H]1CN[C@H](C(=O)O)[C@@H]1CC(=O)O`: the activation in assay [1] came to 10.5%. Also, the Potency entry in assay [2] is “inactive”.

Regarding `CCOC(=O)CC1=C(C(=O)OCC)C2(C(=O)N1)C(C(=O)OC)=C(N)Oc1ccccc12` (centres undefined), in assay [1], the activation turned out to be 2.69%. Besides, in assay [2], the Potency entry is “inactive”.

Take `C[C@]12CC[C@H](O)C[C@@H]1CC[C@H]1[C@H]2CC[C@]2(C)C(=O)CC[C@@H]12`: in assay [1], the activation is -0.6% and 8.47% and 0.887%. In assay [2], the Potency result was “inactive”.

For `Clc1ccc([C@@H]2C[C@H]3CC[C@@H]2N3)cn1`, the activation in assay [1] worked out at 5.78%. For the same compound, the Potency result in assay [2] was “inactive”.

Turning to `CNCC[C@H](Oc1ccc(C(F)(F)F)cc1)c1ccccc1`, the Potency result in assay [2] is “inactive and 126 nM (active)”.

On to `CN=C(NC#N)NCCSCc1nc[nH]c1C`, for which the activation in assay [1] is 6.37% and -0.29%. For the same compound, the Potency entry in assay [2] is “inactive”.

For the compound `CCOC(=O)C1=C(C)OC(N)=C(C(=O)OC)C12C(=O)Nc1ccc(Br)cc12` (centres undefined), the activation in assay [1] worked out at 2.68%. In addition, the Potency entry in assay [2] is “inactive”.

(Values after PubChem BioAssay AID926 (National Center for Advancing Translational Sciences (NCATS), 2007).)
